Assay results: PubChem BioAssay AID1347383 (Zoeller Lab, School of Medicine, Boston University, 2020)
Active and inactive are the calls of the source.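 How the source made its calls: active means cell survival after UV exposure 2 SD above solvent-only control wells at 10 µM, confirmed on one or two repeats; inactive means the rest.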

Assay: cell survival after pyrene fatty acid photosensitization – ZR-82 cells, Analyticon library, screen 2, phospholipid biosynthesis inhibitor project, primary screen (AID 1347383);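 further: survival reflects blocked phospholipid synthesis cutting uptake of the phototoxic fatty acid; compound and fatty acid exposure 3 h then viability read next day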
Conditions: ZR-82 CHO cells, pyrene-fatty acid UV killing, CellTiter Blue; at 10 µM; peroxisome-deficient CHO-K1 variant; with DGAT-1, DGAT-2 and ACAT inhibitors

Compound	outcome
C=C1CCC2C(C)(C)C(OC(C)=O)CCC2(C)C1COc1ccc2ccc(=O)oc2c1 (centres undefined)	inactive
COc1ccc(CC2C(=O)OCC2Cc2cc(OC)c3c(c2)OCO3)cc1OC (centres undefined)	inactive
C#CC(O)COc1ccc(C(=O)O)cc1 (centres undefined)	inactive
COc1cc(CCc2ccc(OCC(O)C(C)(C)O)cc2)cc2c1OCO2 (centres undefined)	inactive
CC(C)=CCCC1=CC(=O)OC1O (centres undefined)	inactive
Nc1ccccc1CCCCCCCCC(=O)O	inactive
CC1CCC2C(C(=O)O)=CC3C(O)C(C)(C)CC123 (centres undefined)	inactive
COc1ccc(C(O)C(C)O)cc1 (centres undefined)	inactive
CCC(C)CC(=O)OC1C(=O)C(CO)C(OC)C(OC(C)=O)C1C(C)C (centres undefined)	inactive
O=c1ccc2cc(O)c(O)cc2o1	inactive
O=c1ccc2cc3ccoc3cc2o1	inactive
CCCc1c(C(=O)O)cc2c(c1O)C(=O)c1c(O)cccc1C2=O	inactive
CC(C)Cc1cnc(CCC(N)=O)c(=O)[nH]1	inactive
CC1(C)CC2C3OC(O)C4(O)OC(C)(CC34)C2C1 (centres undefined)	inactive
COc1ccc(CC(C)C(C)Cc2ccc3c(c2)OCO3)cc1OC (centres undefined)	inactive
O=c1c(-c2ccc(O)cc2O)coc2cc(O)cc(O)c12	inactive
O=c1c(O)c(-c2cc(O)c(O)c(O)c2)oc2cc(O)cc(O)c12	inactive
CC1=CC2=C(C(=O)OC2O)C(O)C2CC(C)(C)CC12 (centres undefined)	inactive
CO[C@@H]1[C@H](OC(=O)/C=C/C(O)C(C)O)CC[C@]2(CO2)[C@H]1[C@@]1(C)O[C@@H]1CC=C(C)C (some centres undefined)	inactive
CCC1C(=O)O[C@]23C=C[C@@H]4C(C(=O)O)=CO[C@H](OC12)[C@@H]43 (some centres undefined)	inactive

Compound	outcome
CC(C)(O)/C=C/C1=CC(O)C(C)(O)CC1O (centres undefined)	inactive
COc1c(C2=Cc3ccc(O)cc3OC2)ccc(O)c1CC=C(C)C	inactive
Oc1cc(O)cc(CCCCCCCCCCc2cc(O)cc(O)c2)c1	inactive
CC(=O)O[C@@H]1CC[C@@]2(C)C(CC[C@]3(C)C2C(=O)C=C2[C@@H]4[C@@H](C)[C@H](C)CC[C@]4(C)CC[C@]23C)[C@@]1(C)C(=O)O (some centres undefined)	inactive
C/C=C/CCc1cc(O)c2c(c1)OC(C)C2CO (centres undefined)	inactive
CC12CCC3C1C(c1c(cc(O)c(C(=O)c4ccccc4)c1O)O2)C3(C)C (centres undefined)	inactive
CCC(C)C(=O)OC1CCCC2C=CC(C)C(CCC(O)CC(O)CC(=O)O)C21 (centres undefined)	inactive
CCCCC[C@H](O)[C@H]1C(=O)OC[C@H]1CO	inactive
O=c1ccc2ccc(O)cc2o1	inactive
O=C(O)c1cc(O)c2c(c1)C(=O)c1cccc(O)c1C2=O	inactive
CC(C)=CCOc1ccc(/C=C/C(=O)c2ccc(O)cc2O)cc1	inactive
O=C(CCc1ccc(O)c(O)c1)CCC(O)Cc1ccc(O)c(O)c1 (centres undefined)	inactive
O=C(Cc1ccccc1)O[C@@H]1[C@@H](O)[C@H](O)[C@@H](CO)O[C@H]1O	inactive
CC1(C)CCCC2(C)C(CO)C3CCC2C31 (centres undefined)	inactive
CC1(C)CCC[C@@]2(C)C1C[C@H]1O[C@@]1(C)[C@]21CC[C@](C)(CC(=O)O)O1 (some centres undefined)	inactive
Cn1c2c(O)c(O)ccc2c(=O)c2c(O)cc3c(c21)C=CC(C)(C)O3	inactive
CC(C(=O)CCCCC(O)C(C)O)C(=O)N1C=CCC1 (centres undefined)	inactive
CC1NC(=O)c2ccccc2NC1=O (centres undefined)	inactive
OCCc1ccc(O)cc1	inactive
